The OligoGym collection

Each sequence was assayed against NELL2 (assay: pooled miR-30 sensor sort-seq; sequence = guide strand). Conditions: shRNA.
Note: reference of the scale not given here.

TTTCACAATAGCACTGATCCAA was tested. Which sensor-assay potency score (higher = more potent) did it give?
The sensor-assay potency score (higher = more potent) was 0.272.

For TAAAATATCCTGTAGCTCCATG, which sensor-assay potency score (higher = more potent) is on record?
Its sensor-assay potency score (higher = more potent) is -0.475.

TCGACAGCTACAAACAGCCCTG was tested. Which sensor-assay potency score (higher = more potent) did it give?
The sensor-assay potency score (higher = more potent) was -0.27.

For TAAGACGTCAATCTGTAGGGAA, which sensor-assay potency score (higher = more potent) is on record?
The sensor-assay potency score (higher = more potent) was 0.711.

TTGTGATACACTCATCATGTTC was tested. Which sensor-assay potency score (higher = more potent) did it give?
The sensor-assay potency score (higher = more potent) was -1.15.

For TTATTTCTCTGTCCTAGCCAAA, which sensor-assay potency score (higher = more potent) is on record?
The sensor-assay potency score (higher = more potent) was -1.55.

Which sensor-assay potency score (higher = more potent) does the source give for TTACAAACTTTGCAACAGCTGT here?
Its sensor-assay potency score (higher = more potent) is -0.672.

Which sensor-assay potency score (higher = more potent) does the source give for TTGCATGTCGTTCCATTCCCTG here?
The sensor-assay potency score (higher = more potent) was -1.03.

How did the sensor-assay potency score (higher = more potent) turn out when TGTCACATTGAACAAAACCATC was run?
Its sensor-assay potency score (higher = more potent) is -1.67.

TAGAGTTTCACACTGGATGGTT was tested. Which sensor-assay potency score (higher = more potent) did it give?
The sensor-assay potency score (higher = more potent) was 0.431.

Which sensor-assay potency score (higher = more potent) does the source give for TAACCTTTACAAACTTTGCAAC here?
Its sensor-assay potency score (higher = more potent) is -0.975.

The sequences below were run against NETO2 in the same assay as above. Conditions: shRNA.

Which sensor-assay potency score (higher = more potent) does the source give for TTGATAATCTAGGAACCTCAAA here?
The sensor-assay potency score (higher = more potent) was -1.24.

Which sensor-assay potency score (higher = more potent) does the source give for TTGTTTTCTCCTCTTGTTCTAC here?
The sensor-assay potency score (higher = more potent) was -0.539.

How did the sensor-assay potency score (higher = more potent) turn out when TTGACGTGGAGCAGCTTCCAAA was run?
Its sensor-assay potency score (higher = more potent) is -1.08.

For TTTCAATAGAACTGCTTCCATC, which sensor-assay potency score (higher = more potent) is on record?
Its sensor-assay potency score (higher = more potent) is -1.24.

Which sensor-assay potency score (higher = more potent) does the source give for TTATTAACAACACTTTGAGGAC here?
The sensor-assay potency score (higher = more potent) was -0.45.

TAAATGAATATTTTGCTCGAAA was tested. Which sensor-assay potency score (higher = more potent) did it give?
Its sensor-assay potency score (higher = more potent) is -0.895.

How did the sensor-assay potency score (higher = more potent) turn out when TTCTTTGACGTGGAGCAGCTTC was run?
The sensor-assay potency score (higher = more potent) was -0.587.

Which sensor-assay potency score (higher = more potent) does the source give for TAATCCACATGAATCTCCCTGT here?
The sensor-assay potency score (higher = more potent) was 0.411.

With TTAACATATATAGACTGCCTGA as the sequence, how does the sensor-assay potency score (higher = more potent) read?
The sensor-assay potency score (higher = more potent) was -0.881.

With TTAATCCACATGAATCTCCCTG as the sequence, how does the sensor-assay potency score (higher = more potent) read?
Its sensor-assay potency score (higher = more potent) is 0.06.

TTGCTCGAAATCCCAGTCCTTC was tested. Which sensor-assay potency score (higher = more potent) did it give?
The sensor-assay potency score (higher = more potent) was -0.463.

TAACAACACTTTGAGGACCGAG was tested. Which sensor-assay potency score (higher = more potent) did it give?
The sensor-assay potency score (higher = more potent) was -0.0442.

These sequences were tested against NEURL2 in the same assay as above. Conditions: shRNA.

Which sensor-assay potency score (higher = more potent) does the source give for ATCGGGCAGAGAAAACTCGGGA here?
Its sensor-assay potency score (higher = more potent) is -0.832.

For TTTATTTCTGGTCTTGGCTGGC, which sensor-assay potency score (higher = more potent) is on record?
The sensor-assay potency score (higher = more potent) was -0.107.

TATGGTTCCACGAGGAGGGTTG was tested. Which sensor-assay potency score (higher = more potent) did it give?
The sensor-assay potency score (higher = more potent) was -0.457.

For TGTGGAAGCAAACACGTCCACC, which sensor-assay potency score (higher = more potent) is on record?
The sensor-assay potency score (higher = more potent) was -1.66.

Which sensor-assay potency score (higher = more potent) does the source give for TTCTCCTCGATCTCGACCAGGA here?
The sensor-assay potency score (higher = more potent) was -0.684.

How did the sensor-assay potency score (higher = more potent) turn out when TTGTGGAAGCAAACACGTCCAC was run?
Its sensor-assay potency score (higher = more potent) is -0.451.

TCTTTGTGGAAGCAAACACGTC was tested. Which sensor-assay potency score (higher = more potent) did it give?
Its sensor-assay potency score (higher = more potent) is -1.58.

How did the sensor-assay potency score (higher = more potent) turn out when TTTCTCCTCGATCTCGACCAGG was run?
The sensor-assay potency score (higher = more potent) was -0.592.

Which sensor-assay potency score (higher = more potent) does the source give for TAGGCGGCACAGAGTCTGCAGG here?
The sensor-assay potency score (higher = more potent) was -1.34.

With ATGATGTGCATGTCGGCCGTGC as the sequence, how does the sensor-assay potency score (higher = more potent) read?
The sensor-assay potency score (higher = more potent) was -0.877.

For AAACACGTCCACCACCGCGTAG, which sensor-assay potency score (higher = more potent) is on record?
The sensor-assay potency score (higher = more potent) was -1.26.

Each sequence was assayed against NEUROD6 in the same assay as above. Conditions: shRNA.

How did the sensor-assay potency score (higher = more potent) turn out when TAATTCATCTTGCATTGTGAGA was run?
Its sensor-assay potency score (higher = more potent) is -0.914.

How did the sensor-assay potency score (higher = more potent) turn out when TAAGTTGTCCAGAGCGTCGTTG was run?
The sensor-assay potency score (higher = more potent) was -0.475.

Which sensor-assay potency score (higher = more potent) does the source give for TTAAGTTGTCCAGAGCGTCGTT here?
The sensor-assay potency score (higher = more potent) was -0.144.

With TTTGTCTTAATTAGACAGGGGA as the sequence, how does the sensor-assay potency score (higher = more potent) read?
Its sensor-assay potency score (higher = more potent) is -0.0326.

With TTGTCTTAATTAGACAGGGGAG as the sequence, how does the sensor-assay potency score (higher = more potent) read?
The sensor-assay potency score (higher = more potent) was -1.08.

For TCAGAAACTAGTAAACACCTTA, which sensor-assay potency score (higher = more potent) is on record?
The sensor-assay potency score (higher = more potent) was 0.248.
